Results as given in PubChem BioAssay (EPA / NIEHS).
Inconclusive results are not listed. The source holds several records for some structures; these can differ, active in one and inactive in another. Active and inactive are the calls of the source. How the source made its calls, unless noted: active means hit-call score of the fitted dose curve at least 0.9, where 1 is the maximum; inconclusive means response in the unintended direction; inactive means score below 0.9.

How the values were obtained:
[1] = test system: Sodium/Iodide Symporter (NIS), SLC5A5 (gene 6528); experiment: CPHEA_Stoker_NIS_Inhibition_RAIU: CPHEA's Radioactive Iodide Uptake (RAIU) Assay for Sodium/Iodide Symporter (NIS) Inhibition, Stoker and Laws Labs (AID 2283841)
Procedure, shortened: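 Iodide uptake read as CPM of intracellular 125I (final 329 pM) after 2 h room-temperature exposure in HEPES-buffered HBSS, pH 7.4. Human NIS-expressing HEK293T cells; six concentrations 0.001–100 uM, 0.5% DMSO, normalised to DMSO wells.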

[2] = CPHEA_Stoker_NIS_Cytotoxicity: Cytotoxicity Assessment for CPHEA's Radioactive Iodide Uptake (RAIU) Assay for Sodium/Iodide Symporter (NIS) Inhibition, Stoker and Laws Labs (AID 2283897)
Procedure, shortened: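 CellTiter-Glo ATP luminescence gauged viability in HEK293T cells expressing human NIS after 2 h chemical exposure. Concentrations ran 0.001–100 uM in 0.5% DMSO; DMSO served as baseline for the loss-of-signal fit.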

[3] = molecular target: mouse Peroxisome Proliferator-activated Receptor gamma (PPARg), Pparg (gene 19016) (UniProt P37238); experiment: ATG_mPPARg_XSP2: Attagene TRANS-FACTORIAL Multi-Species (XSP2) HepG2 Assay for mouse Peroxisome Proliferator-activated Receptor gamma (PPARg) (AID 2283830);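 further: hits are gains in reporter mRNA above DMSO so AC50 marks activation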
Procedure, shortened: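 Multiplexed TRANS reporter readout: after 24 h chemical exposure of transfected HepG2 cells (with 3 nM 6-alpha-fluorotestosterone, 1.5 nM norgestrel present), RNA reverse-transcribed, amplified, 6-FAM-labelled and resolved by capillary electrophoresis; mouse PPARg-Gal4 induction scored against DMSO.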

[4] = molecular target: Nuclear receptor subfamily 1 group I member 2 (Mus musculus) (UniProt O54915); experiment: ATG_mPXR_XSP2: Attagene TRANS-FACTORIAL Multi-Species (XSP1) HepG2 Assay for mouse Pregnane X Receptor (PXR) (AID 2283831)
Procedure, shortened: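 Reporter transcripts were quantified by RT-PCR, FAM primer extension, HpaI digestion and capillary electrophoresis after 24 h of chemical exposure in transiently transfected HepG2 cells carrying chimeric receptor-GAL4 constructs; DMSO served as baseline.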

[5] = molecular target: zebrafish Thyroid Hormone Receptor alpha (TRa), thraa (gene 30670) (UniProt Q98867); experiment: ATG_zfTRa_XSP2: Attagene TRANS-FACTORIAL Multi-Species (XSP1) HepG2 Assay for zebrafish Thyroid Hormone Receptor alpha (TRa) (AID 2283832);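 further: actives raise zebrafish TRa-Gal4 reporter transcript above DMSO baseline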
Procedure, shortened: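 HepG2, transient MRTU transfection, exogenous NR-Gal4 chimeras; 24 h dosing; mRNA readout via RT-PCR/CE fluorescence; positive direction vs DMSO.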

[6] = test system: zebrafish Peroxisome Proliferator-activated Receptor gamma (PPARg), gene 557037; experiment: ATG_zfPPARg_XSP2: Attagene TRANS-FACTORIAL Multi-Species (XSP2) HepG2 Assay for zebrafish Peroxisome Proliferator-activated Receptor gamma (PPARg) (AID 2283833);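 further: actives increase reporter signal over DMSO so AC50 reflects activation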
Procedure, shortened: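 Multi-species TRANS format in HepG2, 24 h dosing; medium also contained 3 nM 6-alpha-fluorotestosterone and 1.5 nM norgestrel to stimulate androgen receptor. Zebrafish PPARg-GAL4 induced reporter mRNA was measured by RT-PCR/capillary electrophoresis.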

[7] = test system: turtle Thyroid Hormone Receptor, alpha (TRa), gene 101949057; experiment: ATG_trTRa_XSP2: Attagene TRANS-FACTORIAL Multi-Species (XSP1) HepG2 Assay for turtle Thyroid Hormone Receptor, alpha (TRa) (AID 2283834);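 further: hits raise reporter mRNA over the DMSO baseline so AC50 marks activators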
Procedure, shortened: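 Transfection of HepG2 with multiple reporter transcription units, then chemical dosing for 24 h. Total RNA was reverse-transcribed, reporter sequences PCR-amplified and FAM-labelled, then sized by capillary electrophoresis. DMSO served as baseline.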

[8] = ATG_M_61_XSP2: Attagene TRANS-FACTORIAL Multi-Species (XSP2) HepG2 Assay for M61 Transcription Factor (Internal Marker) (AID 2283835; active means hit-call score of the fitted dose curve at least 0.9, where 1 is the maximum; inactive means score below 0.9;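 further: active means a rise in signal above the DMSO baseline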)
Procedure, shortened: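 Internal background marker, read as RT-PCR/capillary-electrophoresis reporter mRNA 24 h post-dose in transiently transfected HepG2 cells. Androgen receptor stimulated with 3 nM 6-alpha-fluorotestosterone plus 1.5 nM norgestrel; gain of signal versus DMSO analysed.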

[9] = molecular target: zebrafish Thyroid Hormone Receptor beta (TRb), thrb (gene 30607) (UniProt Q9PVE4); experiment: ATG_zfTRb_XSP2: Attagene TRANS-FACTORIAL Multi-Species (XSP1) HepG2 Assay for zebrafish Thyroid Hormone Receptor beta (TRb) (AID 2283836)
Procedure, shortened: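 Transfect HepG2 with multiple reporter transcription units, dose chemical, incubate 24 h. Isolate RNA, reverse-transcribe, amplify and fluorescently label reporter sequences, digest with HpaI, then resolve by capillary electrophoresis. Positive direction fitted against DMSO.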

[10] = ATG_XTT_Cytotoxicity_XSP2: Cytotoxicity Assessment in the Attagene TRANS-FACTORIAL Multi-Species (XSP2) HepG2 Assay (AID 2283837)
Procedure, shortened: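 XTT-based cell number read-out in human HepG2 liver cells carrying transfected reporter units, measured 24 h after chemical dosing. Activity is signal loss versus DMSO baseline.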

[11] = molecular target: human Thyroid hormone Receptor alpha (TRa), THRA (gene 7067) (UniProt P10827); experiment: ATG_hTRa_XSP2: Attagene TRANS-FACTORIAL Multi-Species (XSP2) HepG2 Assay for human Thyroid hormone Receptor alpha (TRa) (AID 2283838)
Procedure, shortened: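 Reporter transcripts were read by RT-PCR with fluorescent primer extension, HpaI digestion and capillary electrophoresis. These came from HepG2 cells carrying multiplexed TRa-Gal4 TRANS constructs, harvested 24 hours after dosing. The medium also held 6-alpha-fluorotestosterone (3 nM) and norgestrel (1.5 nM), and increases were fitted against DMSO.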

[12] = molecular target: frog Thyroid hormone Receptor alpha (TRa), thra-a (gene 397942) (UniProt P15204); experiment: ATG_frTRa_XSP2: Attagene TRANS-FACTORIAL Multi-Species (XSP2) HepG2 Assay for frog Thyroid hormone Receptor alpha (TRa) (AID 2283839)
Procedure, shortened: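 Transfect HepG2 with multiple reporter units (GAL4-UAS), dose chemical, incubate 24 h. Isolate RNA, reverse-transcribe, PCR-amplify reporter, label with 6-FAM by primer extension, digest with HpaI, run capillary electrophoresis; induction scored against DMSO.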

[13] = molecular target: human Thyroid hormone Receptor beta (TRb), THRB (gene 7068) (UniProt P10828); experiment: ATG_hTRb_XSP2: Attagene TRANS-FACTORIAL Multi-Species (XSP2) HepG2 Assay for human Thyroid hormone Receptor beta (TRb) (AID 2283840);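 further: actives raise reporter mRNA so potency reflects agonist-like gain of signal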
Procedure, shortened: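 Transient transfection of human HepG2 with multi-species NR-Gal4/GAL4-UAS reporter constructs; 24 h compound treatment; RNA isolation, reverse transcription, PCR and HpaI digest; capillary electrophoresis of labeled fragments; activity fitted upward versus DMSO.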

[14] = CEETOX_H295R_OHPREG_noMTC: CeeTox H295R High-throughput Steroidogenesis Assay for OH-Pregnenolone (OHPREG), maximum tolerated concentration (MTC) filtered results only (AID 2283912; active means hit-call score of the fitted dose curve at least 0.9, where 1 is the maximum; inactive means score below 0.9); conditions: actives raise or lower the signal
Procedure, shortened: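 Medium 17alpha-hydroxypregnenolone quantified by reverse-phase HPLC-MS/MS after 48 h chemical exposure of forskolin-prestimulated (10 uM, 48 h) H295R, 0.1% DMSO final. Fitting bidirectional relative to DMSO; no maximum-tolerated-concentration filtering applied.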

[15] = CEETOX_H295R_OHPROG_noMTC: CeeTox H295R High-throughput Steroidogenesis Assay for OH-Progesterone (OHPROG), maximum tolerated concentration (MTC) filtered results only (AID 2283914; active means hit-call score of the fitted dose curve at least 0.9, where 1 is the maximum; inactive means score below 0.9); conditions: actives raise or lower the signal
Procedure, shortened: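 After 48 h forskolin (10 uM) prestimulation, H295R adrenal cells received test chemical in 0.1% DMSO for 48 h. Medium 17alpha-hydroxyprogesterone was MTBE-extracted and measured by HPLC-MS/MS; gain or loss relative to DMSO, no MTT-based MTC filtering.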

[16] = CEETOX_H295R_11DCORT_noMTC: CeeTox H295R High-throughput Steroidogenesis Assay for 11-Deoxycortisol (11DCORT), maximum tolerated concentration (MTC) filtered results only (AID 2283911; active means hit-call score of the fitted dose curve at least 0.9, where 1 is the maximum; inactive means score below 0.9); conditions: actives raise or lower the signal
Procedure, shortened: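 Steroidogenesis was stimulated in H295R cells with 10 uM forskolin for 48 h before a 48 h chemical exposure. Secreted 11-deoxycortisol was measured by tandem mass spectrometry and fitted bidirectionally against DMSO controls.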

[17] = CEETOX_H295R_CORTISOL_noMTC: CeeTox H295R High-throughput Steroidogenesis Assay for Cortisol, maximum tolerated concentration (MTC) filtered results only (AID 2283916; active means hit-call score of the fitted dose curve at least 0.9, where 1 is the maximum; inactive means score below 0.9); conditions: actives raise or lower the signal
Procedure, shortened: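 Cortisol secretion measured by LC-MS/MS after 48 h chemical treatment (final 0.1% DMSO) of forskolin-primed (10 uM, 48 h) H295R cells; gain or loss fitted relative to DMSO, without maximum-tolerated-concentration filtering.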

[18] = CEETOX_H295R_CORTIC_noMTC: CeeTox H295R High-throughput Steroidogenesis Assay for Corticosterone (CORTIC), maximum tolerated concentration (MTC) filtered results only (AID 2283917; active means hit-call score of the fitted dose curve at least 0.9, where 1 is the maximum; inactive means score below 0.9); conditions: actives raise or lower the signal
Procedure, shortened: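 Human adrenal H295R cells were prestimulated 48 h with 10 uM forskolin, then exposed 48 h to chemical in 0.1% DMSO. Medium corticosterone was MTBE-extracted and quantified by HPLC-MS/MS; bidirectional fits versus DMSO, concentrations not MTC-filtered.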

[19] = CEETOX_H295R_DOC_noMTC: CeeTox H295R High-throughput Steroidogenesis Assay for DOC, maximum tolerated concentration (MTC) filtered results only (AID 2283918; active means hit-call score of the fitted dose curve at least 0.9, where 1 is the maximum; inactive means score below 0.9); conditions: actives raise or lower the signal
Procedure, shortened: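 11-Deoxycorticosterone secreted by human adrenal H295R cells quantified by HPLC-MS/MS after 48 h chemical exposure (0.1% DMSO), following 48 h 10 uM forskolin prestimulation. Concentrations not filtered by MTT-derived MTC; bidirectional fitting.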

Chain of human Thyroid hormone Receptor beta (TRb), THRB (gene 7068) (P10828 whole entry, looked up, the tested form may be a part): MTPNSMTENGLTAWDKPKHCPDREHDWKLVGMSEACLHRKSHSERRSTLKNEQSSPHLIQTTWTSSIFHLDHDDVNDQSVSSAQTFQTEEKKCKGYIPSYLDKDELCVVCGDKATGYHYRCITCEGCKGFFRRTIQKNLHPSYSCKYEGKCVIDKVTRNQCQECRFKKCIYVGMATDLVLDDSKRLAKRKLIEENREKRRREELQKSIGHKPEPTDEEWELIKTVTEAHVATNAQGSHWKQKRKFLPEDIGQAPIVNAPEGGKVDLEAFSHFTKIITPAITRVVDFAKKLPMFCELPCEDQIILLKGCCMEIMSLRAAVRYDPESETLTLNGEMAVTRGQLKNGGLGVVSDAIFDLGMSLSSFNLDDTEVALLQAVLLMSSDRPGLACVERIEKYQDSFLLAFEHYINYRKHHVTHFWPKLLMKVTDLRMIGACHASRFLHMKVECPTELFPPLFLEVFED
Chain of frog Thyroid hormone Receptor alpha (TRa), thra-a (gene 397942) (P15204 whole entry, looked up, the tested form may be a part): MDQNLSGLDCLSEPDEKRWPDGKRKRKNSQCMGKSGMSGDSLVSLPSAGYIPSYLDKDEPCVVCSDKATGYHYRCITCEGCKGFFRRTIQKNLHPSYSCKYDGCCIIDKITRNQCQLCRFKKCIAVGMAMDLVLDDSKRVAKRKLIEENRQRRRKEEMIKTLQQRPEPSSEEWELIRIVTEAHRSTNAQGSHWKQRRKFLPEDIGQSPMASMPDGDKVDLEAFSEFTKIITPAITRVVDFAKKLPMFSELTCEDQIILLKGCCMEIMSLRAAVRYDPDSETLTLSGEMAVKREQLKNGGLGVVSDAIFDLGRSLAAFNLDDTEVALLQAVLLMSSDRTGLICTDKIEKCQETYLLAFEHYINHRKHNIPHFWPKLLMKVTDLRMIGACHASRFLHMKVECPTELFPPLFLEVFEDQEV
Chain of Nuclear receptor subfamily 1 group I member 2 (Mus musculus) (O54915 whole entry, looked up, the tested form may be a part): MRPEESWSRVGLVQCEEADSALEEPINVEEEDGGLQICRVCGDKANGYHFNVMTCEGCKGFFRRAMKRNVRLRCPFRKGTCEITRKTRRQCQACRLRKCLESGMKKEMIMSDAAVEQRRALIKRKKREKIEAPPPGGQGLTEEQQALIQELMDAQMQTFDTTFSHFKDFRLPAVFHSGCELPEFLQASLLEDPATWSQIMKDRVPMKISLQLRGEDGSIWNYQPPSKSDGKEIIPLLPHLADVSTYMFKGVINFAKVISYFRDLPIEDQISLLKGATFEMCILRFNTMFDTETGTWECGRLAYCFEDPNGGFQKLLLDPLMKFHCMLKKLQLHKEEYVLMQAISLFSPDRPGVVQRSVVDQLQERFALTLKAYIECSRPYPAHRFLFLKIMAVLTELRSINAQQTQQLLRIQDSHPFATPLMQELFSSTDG
Chain of zebrafish Thyroid Hormone Receptor beta (TRb), thrb (gene 30607) (Q9PVE4 whole entry, looked up): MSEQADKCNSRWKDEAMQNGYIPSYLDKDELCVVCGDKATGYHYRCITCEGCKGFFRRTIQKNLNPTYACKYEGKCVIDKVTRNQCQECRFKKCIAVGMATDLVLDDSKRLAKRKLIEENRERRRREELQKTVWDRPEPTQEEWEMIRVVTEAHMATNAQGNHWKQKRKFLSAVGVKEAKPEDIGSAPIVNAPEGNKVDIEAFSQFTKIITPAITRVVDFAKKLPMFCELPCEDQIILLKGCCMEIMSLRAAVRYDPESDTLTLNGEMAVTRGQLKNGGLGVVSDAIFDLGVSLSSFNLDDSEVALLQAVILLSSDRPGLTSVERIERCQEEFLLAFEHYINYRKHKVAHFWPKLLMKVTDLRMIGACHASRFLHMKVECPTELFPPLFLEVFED
Chain of mouse Peroxisome Proliferator-activated Receptor gamma (PPARg), Pparg (gene 19016) (P37238 whole entry, looked up, the tested form may be a part): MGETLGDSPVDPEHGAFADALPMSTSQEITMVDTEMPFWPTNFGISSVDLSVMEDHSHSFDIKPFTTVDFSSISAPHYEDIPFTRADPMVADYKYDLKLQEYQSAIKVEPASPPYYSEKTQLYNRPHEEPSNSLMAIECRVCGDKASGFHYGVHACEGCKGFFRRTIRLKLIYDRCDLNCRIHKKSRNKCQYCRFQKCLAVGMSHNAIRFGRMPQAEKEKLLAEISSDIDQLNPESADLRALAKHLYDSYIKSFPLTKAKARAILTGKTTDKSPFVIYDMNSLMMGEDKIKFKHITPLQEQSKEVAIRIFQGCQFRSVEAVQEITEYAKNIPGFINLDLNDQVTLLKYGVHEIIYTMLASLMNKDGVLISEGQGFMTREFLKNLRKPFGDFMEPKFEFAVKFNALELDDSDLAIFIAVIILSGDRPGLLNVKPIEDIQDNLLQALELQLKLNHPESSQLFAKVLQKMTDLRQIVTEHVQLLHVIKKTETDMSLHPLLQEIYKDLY
Chain of human Thyroid hormone Receptor alpha (TRa), THRA (gene 7067) (P10827 whole entry, looked up, the tested form may be a part): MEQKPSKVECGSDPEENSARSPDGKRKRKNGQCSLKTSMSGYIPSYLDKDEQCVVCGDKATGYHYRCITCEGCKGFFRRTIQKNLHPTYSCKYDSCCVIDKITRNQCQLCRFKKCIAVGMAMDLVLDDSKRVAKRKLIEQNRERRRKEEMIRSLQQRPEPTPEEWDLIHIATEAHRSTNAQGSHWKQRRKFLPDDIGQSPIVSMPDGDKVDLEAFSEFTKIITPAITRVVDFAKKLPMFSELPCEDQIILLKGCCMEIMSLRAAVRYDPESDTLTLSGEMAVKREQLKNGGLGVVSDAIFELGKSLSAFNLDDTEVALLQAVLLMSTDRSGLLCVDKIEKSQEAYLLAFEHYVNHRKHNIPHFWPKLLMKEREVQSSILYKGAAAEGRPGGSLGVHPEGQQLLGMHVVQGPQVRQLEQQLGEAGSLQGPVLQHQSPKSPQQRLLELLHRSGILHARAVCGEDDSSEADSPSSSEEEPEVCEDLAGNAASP
Chain of zebrafish Thyroid Hormone Receptor alpha (TRa), thraa (gene 30670) (Q98867 whole entry, looked up, the tested form may be a part): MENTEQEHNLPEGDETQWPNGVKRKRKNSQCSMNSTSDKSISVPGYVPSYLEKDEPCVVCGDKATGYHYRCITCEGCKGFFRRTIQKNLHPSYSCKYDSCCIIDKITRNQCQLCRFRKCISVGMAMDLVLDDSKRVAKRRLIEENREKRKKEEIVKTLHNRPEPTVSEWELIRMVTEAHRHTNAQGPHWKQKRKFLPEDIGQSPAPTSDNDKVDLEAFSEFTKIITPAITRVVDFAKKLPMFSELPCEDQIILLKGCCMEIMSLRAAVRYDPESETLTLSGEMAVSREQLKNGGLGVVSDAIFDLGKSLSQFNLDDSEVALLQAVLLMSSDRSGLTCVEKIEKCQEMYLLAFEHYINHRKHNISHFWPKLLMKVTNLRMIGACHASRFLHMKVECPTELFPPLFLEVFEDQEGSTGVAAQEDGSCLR

Oc1ccc2c(c1)OC[C@@H](N1CCC(O)(c3ccc(F)cc3)CC1)[C@H]2O
outcome [1]: inactive
outcome [2]: inactive

COc1ccc(S(=O)(=O)N2C(=O)[C@@](c3ccccc3OC)(N3C[C@H](O)C[C@H]3C(=O)N(C)C)c3cc(Cl)ccc32)c(OC)c1
outcome [1]: inactive
outcome [2]: inactive

CCCCC(CC)COC(=O)CC(C(=O)OCC(CC)CCCC)S(=O)(=O)O (stereo not drawn)
outcome [1]: inactive
outcome [2]: inactive

O=c1c(O)c(-c2ccc(O)c(O)c2)oc2cc(O)cc(O)c12
outcome [1]: inactive
outcome [2]: inactive

CN[C@H]1CC[C@@H](c2ccc(Cl)c(Cl)c2)c2ccc(S(N)(=O)=O)cc21
outcome [2]: inactive

C=CCOC(=O)c1ccccc1C(=O)OCC=C
AC50 [3]: 44.1 µM (active)
outcome [3]: inactive
AC50 [4]: 27.5 µM (active)
outcome [4]: inactive
outcome [5]: inactive
outcome [6]: inactive
outcome [7]: inactive
outcome [8]: inactive
outcome [9]: inactive
outcome [10]: inactive
outcome [11]: inactive
outcome [12]: inactive
outcome [13]: inactive
outcome [14]: inactive
outcome [15]: inactive

O=C(OCCCCCOC(=O)c1ccccc1)c1ccccc1
outcome [2]: inactive
outcome [16]: inactive
outcome [14]: inactive
outcome [15]: inactive
outcome [17]: inactive
outcome [18]: inactive
outcome [19]: inactive

Nc1ccccc1N
outcome [1]: inactive
outcome [2]: inactive
